Potency data for 21 molecules are collected here from PubChem BioAssay (Tox21).

Test [1] in a line: qHTS assay to identify small molecule antagonists of the thyroid receptor (TR) signaling pathway - cell viability counter screen (AID 743064). Further: nearly all actives have a fitted effect of over 50% in size. Further: potency means the concentration at half of the fitted maximal effect. The method in brief: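 Fluorescence from CellTiter-Fluor, added after 23.5 h exposure at 37 °C, reported viability of GH3.TRE-Luc cells co-treated with compound and 1 nM T3. Measured in the same wells as the luciferase TR readout.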
(In qHTS, concentration-response curves come from the screen itself.)

Test [2] in a line: qHTS assay to identify small molecule antagonists of the thyroid receptor (TR) signaling pathway (AID 743065). Further: nearly all actives have a fitted effect of over 55% in size. Further: potency means the concentration at half of the fitted maximal effect. In a few lines: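 GH3.TRE-Luc rat pituitary cells carrying two TR response elements driving luciferase were plated for 4 h, given compound plus 1 nM T3 (final), and incubated 23.5 h at 37 C. ONE-Glo luminescence measured reporter inhibition; CellTiter-Fluor fluorescence tracked cytotoxicity.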

In test [3] the test system is thyroid hormone receptor (rat, GH3 cells). Put plainly: qHTS assay to identify small molecule agonists of the thyroid receptor (TR) signaling pathway (AID 743066; calls by dose curve; further: potency means the concentration at half of the fitted maximal effect).
Test [4] concerns the target Estrogen receptor (Homo sapiens) (UniProt P03372). The test can be described thus: qHTS assay to identify small molecule antagonists of the estrogen receptor alpha (ER-alpha) signaling pathway (AID 743069; active means well fitted curve in the direction sought with a large enough effect in the signal ratio in the repeat runs, not every such curve was filed as active; inconclusive means weak or mixed curves, or effect the other way; inactive means no such curve, though single readings can be large or run the other way; the % refers to the signal ratio; further: potency means the concentration at half of the fitted maximal effect). The method in brief: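 A 17beta-estradiol challenge was applied right after compound transfer to ER-alpha-UAS-bla HEK293 cells previously kept in charcoal-stripped serum. Plates stood 18 hr at 37C and 5% CO2; fluorescence was read following 2 hr FRET substrate loading at room temperature.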

Test [5] shares this target. Put plainly: qHTS assay to identify small molecule agonists of the estrogen receptor alpha (ER-alpha) signaling pathway (AID 743075; calls by dose curve;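 further: HEK293 GripTite cells with ER-alpha and UAS-driven beta-lactamase reporter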; further: potency means the concentration at half of the fitted maximal effect).
The target is the same in test [6]. Put plainly: qHTS assay to identify small molecule agonists of the estrogen receptor alpha (ER-alpha) signaling pathway using the BG1 cell line (AID 743079). Further: nearly all actives have a fitted effect of over 20% in size. Particulars: BG1Luc4E2 cells, ERE-luciferase agonist, 22 h; activation: at 70.3 µM (top of the series).
Test [7] can be described thus: qHTS assay to identify small molecule antagonists of the estrogen receptor alpha (ER-alpha) signaling pathway using the BG1 cell line (AID 743080; calls by dose curve;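 further: BG1 cells stimulated with 17beta-estradiol alongside compound; nearly all actives have a fitted effect of over 25% in size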; further: potency means the concentration at half of the fitted maximal effect). In a few lines:
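Luminescence from a 4×ERE-luciferase reporter in BG1-Luc-4E2 cells served as read-out. Cells, pre-cultured 5 days in stripped-serum phenol-red-free medium, were exposed to compound with 17beta-estradiol co-stimulation for 21.5 h at 37 C.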

For a further test, the target named is Aromatase (Homo sapiens) (UniProt P11511). Put plainly: qHTS assay to identify aromatase inhibitors (AID 743083). Further: nearly all actives have a fitted effect of over 55% in size. Further: potency means the concentration at half of the fitted maximal effect.
The nature of test [8]: qHTS assay to identify small molecule antagonists of the estrogen receptor alpha (ER-alpha) signaling pathway - cell viability counter screen (AID 743074; calls by dose curve;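 further: HEK293 cells carrying ER-alpha-UAS-bla reporter stimulated with 17beta-estradiol; nearly all actives have a fitted effect of over 45% in size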; further: potency means the concentration at half of the fitted maximal effect).
A short description of test [9]: qHTS assay to identify small molecule antagonists of the estrogen receptor alpha (ER-alpha) signaling pathway using the BG1 cell line - cell viability counter screen (AID 743081).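 Further: compound given together with 17beta-estradiol as the ER stimulus; nearly all actives have a fitted effect of over 45% in size.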 Further: potency means the concentration at half of the fitted maximal effect.

“And” between values parts separate entries of the source, which are not always exact repeats. Identical values can stand only once. The source made the active and inactive calls. Unless noted, the call rests on the fitted dose curve; in most records, active means well fitted curve in the direction sought with a large enough effect in the repeat runs; inconclusive means weak or mixed curves; inactive means no such curve, though single readings can be large; an effect the other way counts as inactive or inconclusive.

Sequence of Estrogen receptor (Homo sapiens) (P03372 whole entry, looked up): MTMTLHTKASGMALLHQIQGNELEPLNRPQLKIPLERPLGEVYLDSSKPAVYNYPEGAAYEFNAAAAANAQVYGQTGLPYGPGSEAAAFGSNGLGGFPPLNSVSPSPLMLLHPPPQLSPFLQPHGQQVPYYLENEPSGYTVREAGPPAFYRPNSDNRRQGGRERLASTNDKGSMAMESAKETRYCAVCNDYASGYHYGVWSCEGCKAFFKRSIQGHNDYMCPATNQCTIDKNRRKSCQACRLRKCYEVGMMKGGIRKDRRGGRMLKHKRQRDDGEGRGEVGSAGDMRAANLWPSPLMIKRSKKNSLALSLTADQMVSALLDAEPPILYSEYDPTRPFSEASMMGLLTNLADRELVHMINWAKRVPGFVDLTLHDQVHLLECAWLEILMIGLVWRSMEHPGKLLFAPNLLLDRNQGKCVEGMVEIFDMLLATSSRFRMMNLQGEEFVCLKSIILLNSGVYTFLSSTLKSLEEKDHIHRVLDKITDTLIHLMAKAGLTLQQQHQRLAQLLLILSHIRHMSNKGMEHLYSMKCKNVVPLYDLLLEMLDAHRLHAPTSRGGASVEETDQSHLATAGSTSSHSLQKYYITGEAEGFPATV
Sequence of Aromatase (Homo sapiens) (P11511 whole entry, looked up): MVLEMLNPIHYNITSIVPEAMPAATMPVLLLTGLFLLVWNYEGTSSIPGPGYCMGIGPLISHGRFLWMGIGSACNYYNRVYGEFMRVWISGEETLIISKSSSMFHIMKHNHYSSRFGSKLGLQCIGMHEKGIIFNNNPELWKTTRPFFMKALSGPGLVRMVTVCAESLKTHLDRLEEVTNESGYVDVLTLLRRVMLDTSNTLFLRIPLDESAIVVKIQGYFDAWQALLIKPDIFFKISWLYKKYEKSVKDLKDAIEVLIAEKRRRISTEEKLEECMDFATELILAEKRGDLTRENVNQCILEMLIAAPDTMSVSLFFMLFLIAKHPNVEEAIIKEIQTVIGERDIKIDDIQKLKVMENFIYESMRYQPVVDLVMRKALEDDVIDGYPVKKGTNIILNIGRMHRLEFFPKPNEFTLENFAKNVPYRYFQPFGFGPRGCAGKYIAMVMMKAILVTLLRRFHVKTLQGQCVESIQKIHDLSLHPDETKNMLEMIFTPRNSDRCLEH

As for `Cc1cc2c3c(c1)C(c1ccccc1)=N[C@@H](NC(=O)c1ccncc1)C(=O)N3CC2`, the Potency entry in [1], in test [3], in test [4], in test [5], in test [6] and in test [7] was “inactive” in each case. The Potency result with Aromatase (Homo sapiens) was “inactive”. Moreover, the Potency in [2] is 24.3 µM (active).
On to `N#Cc1ccc(N(CC(N)=O)CC(F)(F)F)cc1C(F)(F)F`, for which the Potency result in test [1], in [2], in test [3], in test [4], in [8] and in [5] was “inactive” in each case. Besides, the Potency entry (in test [6]; in [7]; in test [9]; with Aromatase (Homo sapiens)) was “inactive” each time.
As to `CCOC(=O)Cc1ccccc1`, the Potency result in [1], in test [2], in [3], in [4], in [8] and in test [5] was “inactive” in each case. For the same molecule, the Potency result (in test [6]; in test [7]; in test [9]; in the test with Aromatase (Homo sapiens)) was “inactive” each time.
On to `C=CC(=O)[O][Sn]([CH2]CCC)([CH2]CCC)[CH2]CCC`, for which the Potency was 969 nM (active) in test [1]; 0.611 µM (active) in [2]; 0.193 µM (active) in [3]; 1.1 µM (active) in test [8]; 433 nM (active) in test [7]; 5.45 µM (active) in [9]. Also, in the test with Aromatase (Homo sapiens), the Potency was 5.45 µM (active).
Regarding `O=C1C(Cl)=C(Cl)C(=O)C(Cl)=C1Cl`, the Potency in test [1] was 15.3 µM (active) and 13.7 µM (active); in test [2], 9.65 µM (active) and 5.45 µM (active); in test [4], 54.9 µM [inconclusive] (active); in test [5], 43.7 µM [activator] (active); with Aromatase (Homo sapiens), 9.65 µM (active) and 9.69 µM (active). Also, the Potency entry in [3], in test [8], in [6], in [7] and in test [9] was “inactive” each time.
For the molecule `CC(C)Br`, the Potency entry in [1], in [2], in [3], in test [4], in [8] and in test [5] was “inactive” each time. In addition, the Potency entry (in test [6]; in test [7]; in test [9]; in the test with Aromatase (Homo sapiens)) was “inactive” throughout.
As for `CCCCN(CCCC)C(=S)[S-].CCCCN(CCCC)C(=S)[S-].[Ni+2]`, the Potency entry in test [1], in test [2], in test [3], in [4], in test [8] and in test [5] was “inactive” throughout. Besides, the Potency result (in [7]; in test [9]; with Aromatase (Homo sapiens)) was “inactive” in each case.
Consider `BrCC(Br)(Br)Br`, for which the Potency entry in test [1], in test [2], in test [3], in [4], in test [8] and in [5] was “inactive” each time. Besides, the Potency entry (in [6]; in [9]; with Aromatase (Homo sapiens)) was “inactive” in each case. In test [7], the Potency is 35600 nM (active).
Take `O=C(N[C@@H]1N=C(c2ccccc2F)c2cccc3c2N(CC3)C1=O)c1cc2ccccc2[nH]1`: the Potency result in [1] and in test [3] was “inactive” throughout. The Potency in test [2] was 6.68 µM (active).
For `CC(C)C(Nc1ccc(C(F)(F)F)cc1Cl)C(=O)OC(C#N)c1cccc(Oc2ccccc2)c1` (centres undefined), the Potency entry in test [1], in test [2], in test [3], in test [4], in [8] and in test [6] was “inactive” throughout. In addition, the Potency result (in [7]; in test [9]; with Aromatase (Homo sapiens)) was “inactive” each time.
As for `c1ccc2nc(N3CCNCC3)ccc2c1`, the Potency is 29800 nM (active) in test [1] and 29.8 µM (active) in test [2]. For the same molecule, the Potency result in test [3], in test [4] and in test [5] was “inactive” throughout.
For `CC(C)N(C(=O)CCl)c1ccccc1`, the Potency was 27.3 µM (active) and 34.4 µM (active) in test [1]; 68.6 µM (active) and 48.6 µM (active) in test [2]; 15.5 µM [inconclusive] (active) and 6.92 µM [inconclusive] (active) in test [4]; 54.5 µM (active) and 61.1 µM (active) in test [7]; 21.7 µM (active) and 27.3 µM (active) in the test with Aromatase (Homo sapiens). Also, the Potency entry in test [3], in test [8], in test [5] and in [9] was “inactive” throughout.
For the molecule `CNC(=O)CSP(=O)(OC)OC`, the Potency entry in test [1], in test [2], in [3], in test [4], in [8] and in test [5] was “inactive” in each case. The Potency entry (in [6]; in test [7]; in [9]; in the test with Aromatase (Homo sapiens)) was “inactive” in each case.
With `CNC(=O)Oc1cc(C)cc(C(C)C)c1`, the Potency result in test [1], in test [2], in test [3], in [8], in test [5] and in [6] was “inactive” in each case. The Potency result (in test [7]; in test [9]; with Aromatase (Homo sapiens)) was “inactive” each time.
As for `O=S(=O)(O)F`, the Potency result in [1], in test [2], in [3], in test [4], in test [5] and in test [6] was “inactive” throughout. Also, the Potency entry (in test [7]; in [9]; with Aromatase (Homo sapiens)) was “inactive” throughout.
Take `Brc1cccc(-c2ccccc2)c1`: the Potency entry in [1], in test [2], in test [3], in [8], in test [5] and in test [7] was “inactive” throughout. Also, the Potency entry (in test [9]; with Aromatase (Homo sapiens)) was “inactive” in each case.
For the molecule `O=[N+]([O-])c1ccccc1-c1ccccc1`, the Potency result in test [1], in test [2], in [3], in [4], in test [8] and in test [5] was “inactive” throughout. In addition, the Potency entry (in [7]; in test [9]; with Aromatase (Homo sapiens)) was “inactive” in each case.
With `C=CC(=C)C`, the Potency result in [1], in test [2], in test [3], in test [4], in test [8] and in test [5] was “inactive” in each case. Also, the Potency entry (in [9]; with Aromatase (Homo sapiens)) was “inactive” throughout.
As for `CCC1COC(Cn2cncn2)(c2ccc(Cl)cc2Cl)O1` (centres undefined), the Potency result in test [1], in test [2], in test [3], in test [4], in test [8] and in [5] was “inactive” in each case. Besides, the Potency result in test [6] and in test [9] was “inactive” each time. The Potency with Aromatase (Homo sapiens) was 24.3 µM (active).
Consider `CN1[C@@H]2CC[C@H]1CC(O)C2` (some centres undefined), for which the Potency entry in test [1], in [2], in test [3], in test [4], in test [8] and in test [5] was “inactive” in each case. The Potency result (in test [6]; in test [7]; in test [9]; with Aromatase (Homo sapiens)) was “inactive” each time.
Turning to `Nc1ccccc1-c1ccccc1`, the Potency result in test [1], in test [2], in test [3], in [8], in test [5] and in test [9] was “inactive” in each case. Moreover, the Potency entry with Aromatase (Homo sapiens) was “inactive”.
